Measured values as given in article PMC7862700, “An all-to-all approach to the identification of sequence-specific readers for epigenetic DNA modifications on cytosine”.

What was measured:
Assay in all cases: DAPPL (digital affinity profiling via proximity ligation, sequencing); 10 mM Tris-HCl pH 7.5, 50 mM NaCl, 1 mM DTT, 4% glycerol, room temperature, 30 min; GST-TFs on glutathione beads, 16-mer random dsDNA library, 0.1% formaldehyde crosslink after washing; high values mean tight binding
[1] = molecular target: T1, FLI1 (Homo sapiens, UniProt Q01543 1-452); details: protein: recombinant; tags: N-terminal GST; dsDNA, one strand shown
T1 sequence: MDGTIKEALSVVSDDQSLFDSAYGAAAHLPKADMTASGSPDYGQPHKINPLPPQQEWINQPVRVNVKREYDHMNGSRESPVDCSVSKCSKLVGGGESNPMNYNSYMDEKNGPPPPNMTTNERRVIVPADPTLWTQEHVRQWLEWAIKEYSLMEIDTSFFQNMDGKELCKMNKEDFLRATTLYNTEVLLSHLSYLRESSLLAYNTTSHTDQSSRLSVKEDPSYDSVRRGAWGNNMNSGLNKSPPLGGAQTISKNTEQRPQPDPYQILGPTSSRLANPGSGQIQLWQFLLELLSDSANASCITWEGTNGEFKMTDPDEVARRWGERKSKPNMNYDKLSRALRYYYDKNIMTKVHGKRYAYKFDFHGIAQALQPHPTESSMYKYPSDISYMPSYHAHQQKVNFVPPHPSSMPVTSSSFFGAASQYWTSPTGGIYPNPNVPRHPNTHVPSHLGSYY
Method in brief: (§1)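 Beads coated with glutathione captured GST-fused human transcription factors that had been expressed in yeast, and the factors were then given DNA barcodes and pooled with a tag-only sample. The pools were incubated with 200 nmole of a random double-stranded 16-mer DNA library in Tris/NaCl/DTT/glycerol buffer for 30 min at room temperature, washed, crosslinked with 0.1% formaldehyde and proximity-ligated with BsaI/T4 ligase at 37 °C for 1 h. PCR amplification and Illumina NextSeq500 sequencing came last. Binding signal is each hexamer's read frequency for a factor divided by its frequency for the tag-only sample.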

[2] = molecular target: T2, ELK1 (Homo sapiens, UniProt P19419 1-428); details: protein: recombinant; tags: N-terminal GST; dsDNA, one strand shown
T2 sequence: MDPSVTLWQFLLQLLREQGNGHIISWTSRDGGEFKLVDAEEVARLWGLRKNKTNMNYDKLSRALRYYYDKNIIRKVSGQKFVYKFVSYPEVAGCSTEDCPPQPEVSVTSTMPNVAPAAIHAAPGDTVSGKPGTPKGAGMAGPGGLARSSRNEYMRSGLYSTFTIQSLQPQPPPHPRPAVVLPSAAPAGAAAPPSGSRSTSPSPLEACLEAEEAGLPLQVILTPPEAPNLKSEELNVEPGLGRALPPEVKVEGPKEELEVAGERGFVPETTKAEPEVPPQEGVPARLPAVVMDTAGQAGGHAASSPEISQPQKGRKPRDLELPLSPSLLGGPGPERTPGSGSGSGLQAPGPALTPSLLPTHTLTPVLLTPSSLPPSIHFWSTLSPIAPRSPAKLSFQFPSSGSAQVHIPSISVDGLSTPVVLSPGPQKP
Method in brief: as §1

[3] = molecular target: T3, GABPA (Homo sapiens, UniProt Q06546 1-454); details: protein: recombinant; tags: N-terminal GST; dsDNA, one strand shown
T3 sequence: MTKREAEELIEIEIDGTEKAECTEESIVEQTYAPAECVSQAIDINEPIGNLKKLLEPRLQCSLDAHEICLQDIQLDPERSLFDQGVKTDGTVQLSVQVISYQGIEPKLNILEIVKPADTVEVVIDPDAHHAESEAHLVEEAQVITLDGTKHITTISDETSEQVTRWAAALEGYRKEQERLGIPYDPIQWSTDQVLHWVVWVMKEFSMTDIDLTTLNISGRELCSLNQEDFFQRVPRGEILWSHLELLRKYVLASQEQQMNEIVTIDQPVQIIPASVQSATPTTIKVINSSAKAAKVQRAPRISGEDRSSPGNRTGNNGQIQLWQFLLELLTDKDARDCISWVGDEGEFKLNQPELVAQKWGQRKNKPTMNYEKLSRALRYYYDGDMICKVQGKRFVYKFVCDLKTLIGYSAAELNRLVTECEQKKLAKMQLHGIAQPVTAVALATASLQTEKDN
Method in brief: as §1

[4] = molecular target: T4, ERG (Homo sapiens, UniProt P11308 1-479); details: protein: recombinant; tags: N-terminal GST; dsDNA, one strand shown
T4 sequence: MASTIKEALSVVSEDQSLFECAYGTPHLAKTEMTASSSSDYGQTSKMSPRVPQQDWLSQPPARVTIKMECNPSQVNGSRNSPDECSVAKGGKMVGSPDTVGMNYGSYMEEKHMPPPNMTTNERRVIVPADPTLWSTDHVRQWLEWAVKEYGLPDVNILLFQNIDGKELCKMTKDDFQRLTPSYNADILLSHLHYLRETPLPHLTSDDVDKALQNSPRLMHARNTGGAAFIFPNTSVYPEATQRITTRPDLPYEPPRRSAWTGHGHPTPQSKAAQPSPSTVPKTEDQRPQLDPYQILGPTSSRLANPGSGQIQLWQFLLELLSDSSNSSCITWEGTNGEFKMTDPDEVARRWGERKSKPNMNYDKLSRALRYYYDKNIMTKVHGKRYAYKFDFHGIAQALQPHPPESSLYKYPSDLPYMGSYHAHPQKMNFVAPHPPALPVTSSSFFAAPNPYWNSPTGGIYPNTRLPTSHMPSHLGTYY
Method in brief: as §1

[5] = molecular target: ELF1 (Homo sapiens, UniProt P32519 1-619); details: protein: recombinant; tags: N-terminal GST; dsDNA, one strand shown
Method in brief: as §1

[6] = molecular target: T5, EHF (Homo sapiens, UniProt Q9NZC4 1-300); details: protein: recombinant; tags: N-terminal GST; dsDNA, one strand shown
T5 sequence: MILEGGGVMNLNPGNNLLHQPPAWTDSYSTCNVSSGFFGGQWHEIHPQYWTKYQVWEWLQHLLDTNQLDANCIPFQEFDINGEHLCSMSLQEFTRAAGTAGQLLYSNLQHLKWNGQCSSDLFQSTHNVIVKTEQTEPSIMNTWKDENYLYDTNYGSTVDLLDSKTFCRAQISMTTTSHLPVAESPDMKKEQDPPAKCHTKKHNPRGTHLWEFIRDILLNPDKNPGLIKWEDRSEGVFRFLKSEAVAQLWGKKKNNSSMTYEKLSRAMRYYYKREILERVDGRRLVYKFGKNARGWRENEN
Method in brief: as §1

[7] = molecular target: SPI1 (Homo sapiens, UniProt P17947 1-270); details: protein: recombinant; tags: N-terminal GST; dsDNA, one strand shown
Method in brief: as §1

[8] = molecular target: SPIB (Homo sapiens, UniProt Q01892 1-262); details: protein: recombinant; tags: N-terminal GST; dsDNA, one strand shown
Method in brief: as §1

[9] = molecular target: T6, ELK3 (Homo sapiens, UniProt P41970 1-407); details: protein: recombinant; tags: N-terminal GST; dsDNA, one strand shown
T6 sequence: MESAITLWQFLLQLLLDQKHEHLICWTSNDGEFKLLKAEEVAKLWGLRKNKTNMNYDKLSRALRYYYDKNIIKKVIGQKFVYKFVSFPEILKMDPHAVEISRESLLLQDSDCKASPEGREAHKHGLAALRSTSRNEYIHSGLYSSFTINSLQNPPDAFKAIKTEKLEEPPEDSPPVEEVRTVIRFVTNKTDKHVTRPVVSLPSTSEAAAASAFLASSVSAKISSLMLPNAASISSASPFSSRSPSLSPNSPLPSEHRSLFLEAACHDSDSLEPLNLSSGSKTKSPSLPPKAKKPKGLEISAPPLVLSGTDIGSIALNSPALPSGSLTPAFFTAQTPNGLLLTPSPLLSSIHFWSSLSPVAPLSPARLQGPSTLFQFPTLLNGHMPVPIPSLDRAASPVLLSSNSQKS
Method in brief: as §1

[10] = molecular target: T7, FEV (Homo sapiens, UniProt Q99581 1-238); details: protein: recombinant; tags: N-terminal GST; dsDNA, one strand shown
T7 sequence: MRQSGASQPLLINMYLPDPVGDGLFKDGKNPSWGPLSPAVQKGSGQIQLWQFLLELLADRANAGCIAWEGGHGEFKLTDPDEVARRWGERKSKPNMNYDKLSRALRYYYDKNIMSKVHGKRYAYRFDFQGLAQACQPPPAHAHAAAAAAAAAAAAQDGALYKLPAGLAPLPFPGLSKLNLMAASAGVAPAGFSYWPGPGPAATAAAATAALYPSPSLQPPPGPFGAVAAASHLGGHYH
Method in brief: as §1

[11] = molecular target: ETV5 (Homo sapiens, UniProt P41161 1-510); details: protein: recombinant; tags: N-terminal GST; dsDNA, one strand shown
Method in brief: as §1

[12] = molecular target: HSF1 (Homo sapiens, UniProt Q00613 1-529); details: protein: recombinant; tags: N-terminal GST; chain copies: 3; dsDNA, one strand shown
Method in brief: as §1

[13] = molecular target: T8, SPIC (Homo sapiens, UniProt Q8N5J4 1-248); details: protein: recombinant; tags: N-terminal GST; dsDNA, one strand shown
T8 sequence: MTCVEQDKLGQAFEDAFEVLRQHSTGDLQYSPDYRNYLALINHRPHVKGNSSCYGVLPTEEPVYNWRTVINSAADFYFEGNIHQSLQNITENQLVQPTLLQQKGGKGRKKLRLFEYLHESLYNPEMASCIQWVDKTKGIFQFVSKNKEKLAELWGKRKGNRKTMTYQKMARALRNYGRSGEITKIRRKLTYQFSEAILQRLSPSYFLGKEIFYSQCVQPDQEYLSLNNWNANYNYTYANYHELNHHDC
Method in brief: as §1

[14] = molecular target: ELF4 (Homo sapiens, UniProt Q99607 1-663); details: protein: recombinant; tags: N-terminal GST; dsDNA, one strand shown
Method in brief: as §1

[15] = molecular target: T9, ELK4 (Homo sapiens, UniProt P28324-2 1-405); details: protein: recombinant; tags: N-terminal GST; dsDNA, one strand shown
T9 sequence: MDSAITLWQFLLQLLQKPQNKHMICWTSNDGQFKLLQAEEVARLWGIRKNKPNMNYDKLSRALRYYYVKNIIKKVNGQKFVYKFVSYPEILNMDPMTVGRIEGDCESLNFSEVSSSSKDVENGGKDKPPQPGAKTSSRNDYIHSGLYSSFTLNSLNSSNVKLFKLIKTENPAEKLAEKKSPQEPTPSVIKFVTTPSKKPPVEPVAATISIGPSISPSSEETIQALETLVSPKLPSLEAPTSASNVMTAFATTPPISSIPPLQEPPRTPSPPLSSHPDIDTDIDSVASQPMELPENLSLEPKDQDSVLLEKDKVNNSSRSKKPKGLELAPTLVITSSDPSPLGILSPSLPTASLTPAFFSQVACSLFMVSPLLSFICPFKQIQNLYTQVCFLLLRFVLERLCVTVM
Method in brief: as §1

[16] = molecular target: T10, ETV2 (Homo sapiens, UniProt O00321 1-342); details: protein: recombinant; tags: N-terminal GST; dsDNA, one strand shown
T10 sequence: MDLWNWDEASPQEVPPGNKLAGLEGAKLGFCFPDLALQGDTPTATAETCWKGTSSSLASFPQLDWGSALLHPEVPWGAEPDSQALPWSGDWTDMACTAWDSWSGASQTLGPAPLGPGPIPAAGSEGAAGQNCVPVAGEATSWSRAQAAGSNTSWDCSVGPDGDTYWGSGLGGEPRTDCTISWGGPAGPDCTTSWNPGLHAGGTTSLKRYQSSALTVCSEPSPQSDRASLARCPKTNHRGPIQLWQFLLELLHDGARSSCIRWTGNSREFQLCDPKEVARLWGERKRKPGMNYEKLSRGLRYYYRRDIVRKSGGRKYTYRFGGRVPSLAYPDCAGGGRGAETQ
Method in brief: as §1

[17] = molecular target: T11, ELF3 (Homo sapiens, UniProt P78545 1-371); details: protein: recombinant; tags: N-terminal GST; dsDNA, one strand shown
T11 sequence: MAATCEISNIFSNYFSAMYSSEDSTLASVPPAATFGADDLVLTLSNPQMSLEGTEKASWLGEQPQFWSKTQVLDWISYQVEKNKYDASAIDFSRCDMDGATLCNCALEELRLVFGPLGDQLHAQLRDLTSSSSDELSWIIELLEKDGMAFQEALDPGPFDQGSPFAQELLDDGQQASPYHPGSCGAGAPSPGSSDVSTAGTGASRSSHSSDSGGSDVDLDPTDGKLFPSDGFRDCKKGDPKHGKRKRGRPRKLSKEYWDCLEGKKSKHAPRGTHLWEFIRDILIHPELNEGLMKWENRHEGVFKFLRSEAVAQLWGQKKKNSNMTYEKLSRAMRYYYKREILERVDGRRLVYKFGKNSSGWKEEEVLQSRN
Method in brief: as §1

[18] = molecular target: CRX (Homo sapiens, UniProt O43186 1-299); details: protein: recombinant; tags: N-terminal GST; dsDNA, one strand shown
Method in brief: as §1

[19] = molecular target: ETV1 (Homo sapiens, UniProt P50549 1-477); details: protein: recombinant; tags: N-terminal GST; dsDNA, one strand shown
Method in brief: as §1

Chain of ETV1 (P50549 whole entry): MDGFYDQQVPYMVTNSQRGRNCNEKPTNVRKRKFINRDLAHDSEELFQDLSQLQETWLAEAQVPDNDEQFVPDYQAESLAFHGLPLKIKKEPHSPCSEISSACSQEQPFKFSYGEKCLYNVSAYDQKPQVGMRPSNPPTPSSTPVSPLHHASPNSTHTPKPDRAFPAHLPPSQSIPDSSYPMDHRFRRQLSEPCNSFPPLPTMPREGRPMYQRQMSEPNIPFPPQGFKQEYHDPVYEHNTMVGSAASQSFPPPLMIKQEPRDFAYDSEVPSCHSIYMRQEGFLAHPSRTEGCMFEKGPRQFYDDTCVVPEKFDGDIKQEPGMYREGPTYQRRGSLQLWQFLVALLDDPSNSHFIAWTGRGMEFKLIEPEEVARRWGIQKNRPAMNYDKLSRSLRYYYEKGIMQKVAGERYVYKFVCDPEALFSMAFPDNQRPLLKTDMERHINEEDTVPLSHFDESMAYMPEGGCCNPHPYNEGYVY
Chain of ELF4 (Q99607 whole entry): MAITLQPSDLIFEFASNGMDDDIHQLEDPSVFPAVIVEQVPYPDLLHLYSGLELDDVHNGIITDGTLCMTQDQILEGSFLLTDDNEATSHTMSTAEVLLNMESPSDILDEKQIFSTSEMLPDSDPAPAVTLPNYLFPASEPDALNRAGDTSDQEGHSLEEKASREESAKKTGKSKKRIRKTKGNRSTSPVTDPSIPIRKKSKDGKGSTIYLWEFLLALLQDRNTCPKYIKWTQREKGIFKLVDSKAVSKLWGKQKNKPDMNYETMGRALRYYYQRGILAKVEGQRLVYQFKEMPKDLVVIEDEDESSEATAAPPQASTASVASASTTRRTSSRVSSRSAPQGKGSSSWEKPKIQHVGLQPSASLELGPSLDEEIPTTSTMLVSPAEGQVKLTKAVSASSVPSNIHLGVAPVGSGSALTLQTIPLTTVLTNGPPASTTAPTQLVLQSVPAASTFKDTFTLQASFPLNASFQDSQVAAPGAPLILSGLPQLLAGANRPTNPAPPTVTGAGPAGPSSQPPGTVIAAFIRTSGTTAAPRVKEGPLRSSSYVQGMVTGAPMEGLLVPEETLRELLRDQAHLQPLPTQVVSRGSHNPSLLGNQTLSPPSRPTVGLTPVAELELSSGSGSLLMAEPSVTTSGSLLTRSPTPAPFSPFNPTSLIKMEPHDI
Chain of ELF1 (P32519 whole entry): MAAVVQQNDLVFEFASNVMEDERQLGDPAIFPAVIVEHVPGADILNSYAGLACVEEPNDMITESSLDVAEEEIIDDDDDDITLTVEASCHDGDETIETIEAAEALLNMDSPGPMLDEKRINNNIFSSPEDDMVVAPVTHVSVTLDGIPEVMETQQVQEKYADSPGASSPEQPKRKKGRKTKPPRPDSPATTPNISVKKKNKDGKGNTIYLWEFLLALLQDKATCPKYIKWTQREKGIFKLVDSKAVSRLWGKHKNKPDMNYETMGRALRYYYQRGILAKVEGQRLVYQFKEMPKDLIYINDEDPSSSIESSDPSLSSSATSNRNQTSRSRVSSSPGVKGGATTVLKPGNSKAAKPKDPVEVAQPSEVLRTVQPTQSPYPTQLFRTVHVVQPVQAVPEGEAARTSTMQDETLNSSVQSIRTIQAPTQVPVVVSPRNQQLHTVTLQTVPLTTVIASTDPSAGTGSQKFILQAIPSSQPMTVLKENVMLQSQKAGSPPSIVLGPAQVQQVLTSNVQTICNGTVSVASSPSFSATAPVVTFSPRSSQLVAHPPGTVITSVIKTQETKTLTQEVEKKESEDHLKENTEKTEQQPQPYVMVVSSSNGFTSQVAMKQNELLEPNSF
Chain of HSF1 (Q00613 whole entry): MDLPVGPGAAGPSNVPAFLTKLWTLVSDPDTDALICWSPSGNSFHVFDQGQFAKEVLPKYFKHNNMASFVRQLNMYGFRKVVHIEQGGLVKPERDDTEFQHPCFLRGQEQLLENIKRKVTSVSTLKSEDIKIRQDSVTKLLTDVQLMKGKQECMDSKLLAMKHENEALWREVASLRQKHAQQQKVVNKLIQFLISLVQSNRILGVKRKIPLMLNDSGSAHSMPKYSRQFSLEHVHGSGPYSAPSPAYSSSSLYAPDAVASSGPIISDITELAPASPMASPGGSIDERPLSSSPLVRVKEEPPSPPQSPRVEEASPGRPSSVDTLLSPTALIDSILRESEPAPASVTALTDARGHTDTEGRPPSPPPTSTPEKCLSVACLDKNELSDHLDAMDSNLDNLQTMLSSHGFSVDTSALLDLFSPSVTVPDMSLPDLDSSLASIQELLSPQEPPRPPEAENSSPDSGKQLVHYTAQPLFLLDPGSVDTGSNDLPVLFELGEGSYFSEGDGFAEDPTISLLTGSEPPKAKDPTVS
Chain of ETV5 (P41161 whole entry): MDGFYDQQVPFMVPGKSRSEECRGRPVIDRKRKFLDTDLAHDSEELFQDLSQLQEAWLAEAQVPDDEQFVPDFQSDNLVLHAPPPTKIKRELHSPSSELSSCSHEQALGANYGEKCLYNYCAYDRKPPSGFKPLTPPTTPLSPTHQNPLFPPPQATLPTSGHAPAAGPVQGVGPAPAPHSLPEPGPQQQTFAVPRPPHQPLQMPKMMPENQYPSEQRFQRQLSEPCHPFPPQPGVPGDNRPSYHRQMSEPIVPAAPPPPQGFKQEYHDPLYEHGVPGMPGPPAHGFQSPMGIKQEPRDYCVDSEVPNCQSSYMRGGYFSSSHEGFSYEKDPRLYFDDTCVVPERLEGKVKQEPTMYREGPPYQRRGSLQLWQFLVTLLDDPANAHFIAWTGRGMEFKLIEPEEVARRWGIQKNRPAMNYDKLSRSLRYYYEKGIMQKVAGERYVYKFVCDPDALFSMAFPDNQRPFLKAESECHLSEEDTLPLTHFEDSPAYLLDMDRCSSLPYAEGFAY
Chain of SPIB (Q01892 whole entry): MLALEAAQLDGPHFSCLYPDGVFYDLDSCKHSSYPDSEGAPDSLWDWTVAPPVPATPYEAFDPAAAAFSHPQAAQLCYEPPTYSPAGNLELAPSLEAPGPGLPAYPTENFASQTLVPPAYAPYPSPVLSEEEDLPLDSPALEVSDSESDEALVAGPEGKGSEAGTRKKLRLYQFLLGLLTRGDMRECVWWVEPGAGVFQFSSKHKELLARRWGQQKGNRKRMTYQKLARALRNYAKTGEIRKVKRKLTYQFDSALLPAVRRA
Chain of CRX (O43186 whole entry): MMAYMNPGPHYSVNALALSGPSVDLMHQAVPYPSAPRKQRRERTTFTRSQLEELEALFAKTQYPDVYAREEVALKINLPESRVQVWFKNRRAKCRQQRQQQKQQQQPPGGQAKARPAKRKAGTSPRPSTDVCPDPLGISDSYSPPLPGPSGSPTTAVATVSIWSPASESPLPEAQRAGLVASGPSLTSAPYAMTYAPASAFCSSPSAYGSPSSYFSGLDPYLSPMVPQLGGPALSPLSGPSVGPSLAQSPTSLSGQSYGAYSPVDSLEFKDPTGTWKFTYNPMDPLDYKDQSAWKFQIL

Q: What does the source list for TCTAAT?
A: binding signal [1]: 1.2 fold enrichment (6-mer frequency, TF over GST control); binding signal [2]: 1.17 fold enrichment (6-mer frequency, TF over GST control); binding signal [3]: 1.18 fold enrichment (6-mer frequency, TF over GST control); binding signal [4]: 1.17 fold enrichment (6-mer frequency, TF over GST control); binding signal [5]: 1.14 fold enrichment (6-mer frequency, TF over GST control); binding signal [6]: 1.26 fold enrichment (6-mer frequency, TF over GST control); binding signal [7]: 1.19 fold enrichment (6-mer frequency, TF over GST control); binding signal [8]: 1.16 fold enrichment (6-mer frequency, TF over GST control); binding signal [9]: 1.21 fold enrichment (6-mer frequency, TF over GST control); binding signal [10]: 1.16 fold enrichment (6-mer frequency, TF over GST control); binding signal [11]: 1.17 fold enrichment (6-mer frequency, TF over GST control); binding signal [12]: 1.73 fold enrichment (6-mer frequency, TF over GST control); binding signal [13]: 1.26 fold enrichment (6-mer frequency, TF over GST control); binding signal [14]: 1.21 fold enrichment (6-mer frequency, TF over GST control); binding signal [15]: 1.18 fold enrichment (6-mer frequency, TF over GST control); binding signal [16]: 1.22 fold enrichment (6-mer frequency, TF over GST control); binding signal [17]: 1.16 fold enrichment (6-mer frequency, TF over GST control); binding signal [18]: 2.37 fold enrichment (6-mer frequency, TF over GST control); binding signal [19]: 1.26 fold enrichment (6-mer frequency, TF over GST control)
